PubChem BioAssay
For part of these data: Potency and affinity values are given separately. Activity calls are given as the source filed them.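 How the source made its calls, unless noted: active means fluorescence ratio normalized to control raised more than 50% in primary screen plus both repeat runs; inactive means the rest.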

How the values were obtained:
[1] = tested on: TRPC4 beta (transient receptor potential cation channel C4), mouse; test: TRPC4 cation channel opening, retest – cell-based, Fluo4 calcium, HEK293 TRPC4beta/mu-opioid, duplicates, 10 µM, confirmation (AID 2426); settings: Fluo4 calcium fluorescence, at 10 µM; stronger effect = higher value
[2] = tested on: transient receptor potential cation channel C4 beta (TRPC4), mouse; test: TRPC4 cation channel opening, second retest – cell-based, second round, Fluo4, HEK293 TRPC4beta/mu-opioid, 1 µM, confirmation (AID 2461;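 active means primary screen active and over 50% activation in each of two duplicate runs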); settings: Fluo4 calcium fluorescence, at 1 µM; stronger effect = higher value
[3] = tested on: TRPC4 (transient receptor potential cation channel C4 beta), mouse; test: potentiation of DAMGO EC20 TRPC4 response – cell-based, second round, Fluo-4, HEK293 TRPC4beta/mu-opioid, 1 µM, confirmation (AID 2554;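 active means primary screen hit whose fluorescence ratio, in both repeats, exceeds the weak agonist control mean by 3 SD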); settings: DAMGO EC20, Fluo-4 calcium flux, at 1 µM; stronger effect = higher value
[4] = tested on: TRPC4 beta (transient receptor potential cation channel C4), mouse; test: potentiation of DAMGO EC20 TRPC4 response – cell-based, Fluo-4, HEK293 TRPC4beta/mu-opioid, confirmation (AID 2555;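 active means primary screen hit whose calcium fluorescence ratio, in both repeats, exceeds the weak agonist control mean by 3 SD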); settings: DAMGO EC20, Fluo-4 calcium flux, at 10 µM; stronger effect = higher value
[5] = target: Short transient receptor potential channel 4 (Mus musculus) (UniProt Q9QUQ5); test: blockers of DAMGO-evoked TRPC4 calcium flux – cell-based, Fluo4, HEK293 TRPC4beta/mu-opioid, confirmation (AID 2636;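 active means calcium signal cut by more than 3 SD below the full-agonist control yet still positive, in both repeats and the earlier primary screen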); settings: at 10 µM; stronger effect = higher value
Sequence of Short transient receptor potential channel 4 (Mus musculus) (Q9QUQ5 whole entry, looked up): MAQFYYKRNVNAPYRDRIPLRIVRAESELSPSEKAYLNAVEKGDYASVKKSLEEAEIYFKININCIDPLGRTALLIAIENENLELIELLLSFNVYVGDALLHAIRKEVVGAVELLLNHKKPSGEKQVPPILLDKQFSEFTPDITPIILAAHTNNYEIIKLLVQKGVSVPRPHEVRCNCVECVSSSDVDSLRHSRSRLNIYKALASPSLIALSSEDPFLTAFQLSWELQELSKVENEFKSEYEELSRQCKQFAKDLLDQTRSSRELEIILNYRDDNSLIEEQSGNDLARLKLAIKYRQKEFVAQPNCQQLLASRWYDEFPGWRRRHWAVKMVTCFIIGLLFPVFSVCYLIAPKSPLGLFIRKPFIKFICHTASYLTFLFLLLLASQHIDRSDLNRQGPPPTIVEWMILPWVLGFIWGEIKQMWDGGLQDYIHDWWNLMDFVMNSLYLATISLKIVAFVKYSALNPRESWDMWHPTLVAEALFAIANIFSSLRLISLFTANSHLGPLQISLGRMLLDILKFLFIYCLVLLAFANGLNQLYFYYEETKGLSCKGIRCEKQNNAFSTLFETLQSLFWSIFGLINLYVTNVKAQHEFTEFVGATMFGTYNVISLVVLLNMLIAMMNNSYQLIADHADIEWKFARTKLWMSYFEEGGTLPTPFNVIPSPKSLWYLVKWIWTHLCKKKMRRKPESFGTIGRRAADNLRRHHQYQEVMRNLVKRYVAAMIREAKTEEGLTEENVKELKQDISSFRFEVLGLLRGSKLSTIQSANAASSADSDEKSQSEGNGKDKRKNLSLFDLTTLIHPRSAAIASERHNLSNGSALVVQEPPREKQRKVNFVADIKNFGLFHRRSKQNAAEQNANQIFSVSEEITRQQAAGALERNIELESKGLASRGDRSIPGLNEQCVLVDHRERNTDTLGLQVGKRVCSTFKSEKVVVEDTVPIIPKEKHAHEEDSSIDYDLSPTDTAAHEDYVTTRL

[6] = target: Short transient receptor potential channel 4 (Mus musculus) (UniProt Q9QUQ5); test: blockers of DAMGO-evoked TRPC4 calcium flux – cell-based, second round, Fluo4, HEK293 TRPC4beta/mu-opioid, 1 µM, confirmation (AID 2637;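 active means calcium signal ratio cut to more than 3 SD under the fully stimulated control mean yet still positive, in both repeats and the primary screen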;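 on inhibition: percent of integrated ratio relative to wells lacking test compound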); settings: at 1 µM; stronger effect = higher value
[7] = target: Short transient receptor potential channel 4 (Mus musculus) (UniProt Q9QUQ5); test: calcium entry via TRPC4 opening agents – cell-based, HEK293 TRPC4/mu-opioid, Fluo-4 calcium, dose response (AID 434937;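 active means primary screen activator hit with a dose response curve and TRPC4 channel activation at any tested dose; inactive means no activation, no dose response, or not a primary hit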)
[8] = target: Short transient receptor potential channel 4 (Mus musculus) (UniProt Q9QUQ5); test: potentiation of DAMGO-evoked TRPC4 calcium signal – cell-based, HEK293 TRPC4/mu-opioid, Fluo-4 calcium, EC20 DAMGO, dose response (AID 434941;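 active means earlier screen potentiator hit that boosts the TRPC4 ion channel at some dose, with a dose response; inactive means no potentiation, no dose response, or not a prior hit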;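 further: calcium entry triggered by an EC20 dose of DAMGO at the co-expressed mu-opioid receptor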)
[9] = target: Short transient receptor potential channel 6 (Mus musculus) (UniProt Q61143); test: TRPC6 blockade by TRPC4 inhibitor hits – cell-based, HEK293, membrane potential dye, duplicate, selectivity assay for TRPC4 inhibitor project, confirmation (AID 434948;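 active means active in primary screen and both duplicates, each dropping signal beyond three positive-control SD with fluorescence still positive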); settings: HEK293 TRPC6, membrane potential dye fluorescence, at 10 µM, stimulated with maximal-effect acetylcholine; stronger effect = higher value
Sequence of Short transient receptor potential channel 6 (Mus musculus) (Q61143 whole entry, looked up): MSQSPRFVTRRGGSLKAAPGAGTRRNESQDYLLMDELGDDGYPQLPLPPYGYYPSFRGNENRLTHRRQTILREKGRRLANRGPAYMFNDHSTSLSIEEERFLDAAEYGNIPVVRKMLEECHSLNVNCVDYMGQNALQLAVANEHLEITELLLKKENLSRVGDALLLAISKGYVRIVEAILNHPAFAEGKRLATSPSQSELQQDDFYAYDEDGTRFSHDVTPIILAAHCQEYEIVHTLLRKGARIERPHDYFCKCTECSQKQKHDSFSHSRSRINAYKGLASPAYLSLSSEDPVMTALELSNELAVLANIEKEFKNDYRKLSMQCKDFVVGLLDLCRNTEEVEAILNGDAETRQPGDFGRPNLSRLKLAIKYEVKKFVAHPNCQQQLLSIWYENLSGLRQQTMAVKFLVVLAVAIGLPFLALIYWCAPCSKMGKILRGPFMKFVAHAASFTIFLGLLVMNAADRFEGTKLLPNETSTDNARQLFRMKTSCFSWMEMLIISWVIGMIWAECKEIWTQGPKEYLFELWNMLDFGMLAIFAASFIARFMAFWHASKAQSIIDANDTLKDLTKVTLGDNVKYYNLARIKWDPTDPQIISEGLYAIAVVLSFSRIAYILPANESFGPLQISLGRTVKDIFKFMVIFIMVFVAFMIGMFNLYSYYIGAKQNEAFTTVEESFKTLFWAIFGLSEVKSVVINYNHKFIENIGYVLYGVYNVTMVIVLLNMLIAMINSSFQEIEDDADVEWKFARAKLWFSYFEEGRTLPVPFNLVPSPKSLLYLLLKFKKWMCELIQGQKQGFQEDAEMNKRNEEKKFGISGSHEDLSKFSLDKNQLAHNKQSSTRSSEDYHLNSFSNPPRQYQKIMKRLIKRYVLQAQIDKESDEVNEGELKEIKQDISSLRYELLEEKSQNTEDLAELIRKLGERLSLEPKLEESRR

[10] = target: Short transient receptor potential channel 6 (Mus musculus) (UniProt Q61143); test: TRPC6 opening by TRPC4 activator hits – cell-based, HEK293, membrane potential dye, duplicate, selectivity assay for TRPC4 activator project, confirmation (AID 434950;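 active means membrane potential signal rise above negative control mean plus 3 SD in both duplicates, also active in the earlier TRPC4 screen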); settings: HEK293 TRPC6, membrane potential fluorescence, at 10 µM; activation: stronger effect = higher value; outcome: activation
[11] = target: Short transient receptor potential channel 6 (Mus musculus) (UniProt Q61143); test: positive modulators of mouse TRPC6 channel – HEK293 cells, membrane potential dye, duplicate, selectivity assay for TRPC4 potentiator project, confirmation (AID 434952;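 active means compound raising the membrane signal above positive-control mean plus 3 SD in both repeats, and a primary screen hit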); settings: HEK293 TRPC6, membrane potential dye fluorescence, at 10 µM, maximal acetylcholine added after compound; stronger effect = higher value
[12] = target: Short transient receptor potential channel 4 (Mus musculus) (UniProt Q9QUQ5); test: calcium flux activators in TRPC4/5HT1a cells, counter-screen for TRPC4 activator project, cell-based, second counter screen, HEK293 TRPC4/5HT1a, Fluo-4 (AID 434977;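 active means calcium signal rise above buffer-control mean plus 5 SD in both duplicates, and also a hit in the primary screen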); settings: Fluo-4 calcium flux, at 10 µM; stronger effect = higher value
[13] = serotonin-gated TRPC4 signal block – cell-based, second counter screen, HEK293 TRPC4/5HT1a, Fluo-4, counter-screen for TRPC4 inhibitor project, confirmation (AID 434978;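 active means primary screen active whose calcium signal fell more than 3 SD beyond the full-serotonin control mean in both duplicate plates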;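 on outcome: serotonin given first at submaximal then at maximal dose after compound preincubation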); settings: Fluo-4 calcium flux, at 10 µM, serotonin added to trigger calcium flux; stronger effect = higher value
[14] = tested on: TRPC4 (mouse), co-expressed with 5HT1a in HEK293; test: enhancement of serotonin-evoked TRPC4 response – cell-based, second counter screen, HEK293 TRPC4/5HT1a, Fluo-4, counter-screen for TRPC4 potentiator project, confirmation (AID 434979;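 active means signal rise over 3 SD above mean of control wells given weak agonist, in both repeats and first screen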); settings: Fluo-4 calcium flux, at 10 µM, serotonin added at its EC20 dose; stronger effect = higher value
[15] = nonspecific calcium rise without TRPC4 – cell-based, HEK293 mu-opioid receptor line, counter-screen for TRPC4 activator project, confirmation (AID 449723;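 active means hit in primary screen, with calcium signal over 5 SD above buffer well mean in both duplicates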;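 further: counter screen cells carry the mu-opioid receptor alone and lack TRPC4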); settings: HEK293 mu-opioid cells, Fluo-4 calcium fluorescence, at 10 µM; stronger effect = higher value
[16] = nonspecific potentiation of DAMGO calcium response – cell-based, HEK293 mu-opioid receptor line, counter-screen for TRPC4 allosteric potentiator project, confirmation (AID 449724;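 active means calcium signal rise more than 3 SD above the low-dose agonist control mean, in both duplicate plates and the primary screen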); settings: HEK293 mu-opioid receptor cells, Fluo-4 calcium flux, at 10 µM, compound added before EC20 DAMGO stimulus; stronger effect = higher value

Measured: inhibition

Cc1ccc(N2CCN(C(=O)c3ccccc3F)CC2)c(C)c1
active: [5] 84% | [6] 41% | [13] 26.6%
inactive: all other assays above

CN(C)C(CNC(=O)c1ccccc1OCc1ccc(Cl)cc1)c1ccco1 (stereo not given)
active: [5] 84% | [6] 62% | [13] 23%
inactive: all other assays above

CC(Oc1ccc(Cl)cc1Cl)c1nc(-c2ccccn2)no1 (stereo not given)
active: [5] 89% | [6] 53% | [13] 22.7%
inactive: all other assays above

O=[N+]([O-])c1ccc(CN2CCN(Cc3c[nH]c4ccccc34)CC2)cc1
active: [5] 83% | [13] 28.9%
inactive: all other assays above

C=CCNc1nc(N2CCCC2)nc2ccccc12
active: [5] 98% | [6] 74% | [9] 37.5% | [13] 19.9%
inactive: all other assays above

CNC(=O)COc1ccc2oc3c(c2c1)CCCC3
active: [5] 74% | [6] 49% | [13] 31.4%
inactive: all other assays above

Cc1ccc(C)c2[nH]c(=O)c(CN(CC3CCCO3)C(=S)NCc3ccco3)cc12 (stereo not given)
active: [5] 79% | [13] 37.5%
inactive: all other assays above

C=CCc1ccccc1OCC(O)CN1CCN(c2ccccc2OC)CC1 (stereo not given)
active: [5] 68% | [13] 13.1%
inactive: all other assays above

COc1cccc(Cn2c(Oc3ccccc3)nc3c2c(=O)n(C)c(=O)n3C)c1
active: [5] 81% | [6] 43% | [13] 40.4%
inactive: all other assays above

N=c1c2c(n(Cc3ccc(Cl)cc3)c3c1CCC3)CCC2
active: [5] 96% | [6] 50% | [9] 34.5% | [13] 10.6%
inactive: all other assays above

C=CCOc1ccc(C2CC(C)=NN2c2ccccc2)cc1 (stereo not given)
active: [5] 84% | [6] 44% | [13] 32%
inactive: all other assays above

CCn1nc(C)c(CN2CCCC(CO)(Cc3cccc(Cl)c3)C2)c1C (stereo not given)
active: [5] 90% | [6] 49%
inactive: all other assays above

CCC(O)(c1ccc(OC)cc1)C(CN1CCOCC1)c1ccccc1 (stereo not given)
active: [5] 92% | [6] 52% | [13] 14.9%
inactive: all other assays above

CC(C)c1ccc(S(=O)(=O)/N=C2\C=C(NS(=O)(=O)c3ccccc3)C(=O)c3ccccc32)cc1
active: [5] 81% | [9] 21.5% | [13] 19.2%
inactive: all other assays above

Cc1nn(C(=O)c2cccnc2)c(C)c1Sc1ccccc1
active: [5] 92% | [13] 16.5%
inactive: all other assays above

Fc1ccccc1Sc1ccccc1CNC1=NCCN1
active: [5] 93% | [6] 68% | [13] 16.1%
inactive: all other assays above

O=C(CSc1nc2[nH]ncc2c(=O)n1-c1ccccc1Br)NCc1ccccc1Cl
inactive: all assays above

CCC1C=C(c2ccccc2)C=CN=C1N(CC)CC (stereo not given)
active: [5] 93% | [13] 26.5%
inactive: all other assays above

O=C(c1ccco1)N1CCN(C/C=C/c2ccccc2)CC1
active: [5] 87% | [6] 64%
inactive: all other assays above

CCCN1C2=NCCN2c2cc(C)c(C)cc21
active: [5] 91% | [6] 48% | [9] 40.5% | [13] 25.6%
inactive: all other assays above

Cc1ccc(OCCn2c(C)nc3ccccc32)cc1
active: [5] 94% | [6] 61% | [13] 13%
inactive: all other assays above

COC(=O)C1=C(C)N(Cc2ccccc2)C(=S)N[C@H]1c1ccccc1
active: [5] 73% | [13] 25.6%
inactive: all other assays above

Cc1nn(C(=O)c2cccc([N+](=O)[O-])c2)c(C)c1Sc1ccccc1
active: [5] 88% | [13] 32.5%
inactive: all other assays above

CCCCCC[N+](C)(C)CC/C=C1/c2ccccc2Sc2ccc(Cl)cc21
active: [5] 83% | [6] 61% | [9] 42.5% | [13] 31.8%
inactive: all other assays above

Nc1cc(N2CCCCC2)c([N+](=O)[O-])cc1Cl
active: [5] 88% | [6] 42%
inactive: all other assays above

CCCc1noc2c1/C(=N\O)CC(CC(C)SCC)C2 (stereo not given)
active: [5] 92% | [13] 14.8%
inactive: all other assays above

CCOc1ccc2[nH]c3c(N4CCN(c5ccccn5)CC4)ncnc3c2c1
active: [5] 83%
inactive: all other assays above

Cc1nn(C(=O)CNS(=O)(=O)c2ccccc2)c(C)c1Sc1ccc(Cl)cc1
active: [5] 89% | [6] 62% | [9] 52.5% | [13] 11.3%
inactive: all other assays above

Cc1cc(N/N=C/c2ccccc2F)c2ccccc2n1
active: [5] 97% | [6] 67% | [13] 13.1%
inactive: all other assays above

Cc1ccccc1N(C(=O)c1snc(C(N)=O)c1N)C(C(=O)NC1CCCC1)c1ccco1 (stereo not given)
active: [5] 78% | [13] 37%
inactive: all other assays above
